The list is not random: actives were taken first. Their share in the collection is about 0.79%.
WNV protease inh: inhibitors of WNV NS2B-NS3 protease, primary screen, biochemical, fluorogenic substrate | Genome polyprotein (West Nile virus), P06935 | fluorogenic substrate Ex360/Em465; hits give low values | z-score (test concentration not listed) | actives 0.18% (n = 65,000); in the data active means z-score below about -3
ROCK2 inh: inhibitors of human ROCK2 kinase, primary screen, biochemical, high-throughput, luminescence; Rho-associated protein kinase 2 (Homo sapiens), O75116; purified ROCK2, Kinase-Glo ATP depletion luminescence; inhibition, % at 6 µM; actives 0.35% (n = 60,000); AID 604, 2007;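 active means inhibition above the screen-wide mean inhibition plus 3 SD, cut at about 18% in these data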;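 further: plate controls were DMSO wells for no effect and Y-27632 control wells after no-enzyme background subtraction for full effect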
Hsp90 block: tumor Hsp90 inhibitors, primary screen, cell lysate, fluorescence polarization, NCI-N417 lysate; Heat shock protein HSP 90-alpha (Homo sapiens), P07900; Cy3B-geldanamycin FP displacement; inhibition, % at 30 µM; actives 0.35% (n = 64,000);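 active means inhibition above 50%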;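 further: 0% = tracer plus lysate wells and 100% = tracer alone without lysate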
MMP-13 inhibitor: human MMP13 inhibitors, primary screen, biochemical, FRET peptide cleavage; AID 570, 2006; MMP-13 fTHP FRET cleavage, Mca fluorescence; Collagenase 3 (Homo sapiens), P45452; actives 0.07% (n = 65,000); inhibition, % at 4 µM;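 active means inhibition above the mean of compound-free control plate wells plus 3 SD, cut at about 14% in these data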;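 further: 0% = DMSO wells and 100% = wells with reference MMP-13 inhibitor after basal subtraction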
PKA inh: inhibitors of human PKA kinase activity, primary screen, biochemical, ATP-depletion luminescence, Kemptide substrate | PKA Kemptide phosphorylation, Kinase-Glo ATP luminescence | inhibition, % at 6 µM | actives 0.1% (n = 65,000) | AID 524, 2006;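 active means inhibition above the screen-wide mean inhibition plus 3 SD, cut at about 21% in these data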
Ec RNAP inh: E. coli RNAP inhibitors, biochemical; inhibition, %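 (tested at 10 µM)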; AID 559, 2006; DNA-directed RNA polymerase subunit beta (Escherichia coli (strain K12)), P0A8V2; E. coli RNA polymerase, fluorescence transcription assay; actives 0.2% (n = 62,000); in the data active means inhibition above about 20%;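 further: 0% = enzyme without compound and 100% = no enzyme blank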
Target sequence (P0A8V2 whole entry, looked up): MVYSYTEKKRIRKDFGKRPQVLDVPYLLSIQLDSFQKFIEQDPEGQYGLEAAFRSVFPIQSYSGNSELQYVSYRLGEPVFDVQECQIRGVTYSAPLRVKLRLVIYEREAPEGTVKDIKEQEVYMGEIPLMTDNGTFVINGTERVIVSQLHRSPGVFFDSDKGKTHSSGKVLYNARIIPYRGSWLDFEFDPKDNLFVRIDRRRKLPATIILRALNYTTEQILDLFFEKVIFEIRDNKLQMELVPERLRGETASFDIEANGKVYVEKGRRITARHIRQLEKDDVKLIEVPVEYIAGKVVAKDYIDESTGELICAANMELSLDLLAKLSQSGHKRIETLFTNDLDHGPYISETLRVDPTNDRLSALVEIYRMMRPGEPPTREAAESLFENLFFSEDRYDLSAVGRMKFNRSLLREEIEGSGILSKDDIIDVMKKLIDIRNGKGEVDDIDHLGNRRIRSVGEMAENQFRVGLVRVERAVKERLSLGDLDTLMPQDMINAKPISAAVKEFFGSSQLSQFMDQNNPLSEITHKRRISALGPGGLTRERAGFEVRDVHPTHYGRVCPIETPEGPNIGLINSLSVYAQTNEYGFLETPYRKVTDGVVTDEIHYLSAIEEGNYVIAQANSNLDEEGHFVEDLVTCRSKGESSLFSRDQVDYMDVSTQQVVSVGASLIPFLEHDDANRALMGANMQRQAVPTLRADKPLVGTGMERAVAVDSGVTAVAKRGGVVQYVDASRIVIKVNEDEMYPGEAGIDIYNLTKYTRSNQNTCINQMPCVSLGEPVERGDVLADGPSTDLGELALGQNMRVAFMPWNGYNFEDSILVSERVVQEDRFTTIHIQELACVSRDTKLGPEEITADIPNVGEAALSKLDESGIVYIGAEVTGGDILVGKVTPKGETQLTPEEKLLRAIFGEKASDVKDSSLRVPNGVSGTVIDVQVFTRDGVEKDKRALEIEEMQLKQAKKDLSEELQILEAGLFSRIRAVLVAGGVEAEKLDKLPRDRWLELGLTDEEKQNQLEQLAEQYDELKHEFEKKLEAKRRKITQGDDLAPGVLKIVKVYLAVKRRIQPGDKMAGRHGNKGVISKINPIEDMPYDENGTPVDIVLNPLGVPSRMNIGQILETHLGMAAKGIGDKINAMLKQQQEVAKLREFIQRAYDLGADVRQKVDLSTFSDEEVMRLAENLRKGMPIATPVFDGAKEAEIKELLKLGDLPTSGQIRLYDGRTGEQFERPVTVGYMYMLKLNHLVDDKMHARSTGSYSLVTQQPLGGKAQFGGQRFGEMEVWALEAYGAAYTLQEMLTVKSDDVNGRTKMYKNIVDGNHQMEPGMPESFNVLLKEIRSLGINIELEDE
Numbers without * were called inactive; nt = no result shown.

SMILES | WNV protease inh | ROCK2 inh | Hsp90 block | MMP-13 inhibitor | PKA inh | Ec RNAP inh
O=S(=O)(Nc1ccc(-c2nc3ccccc3o2)cc1)c1ccccc1 | 1.6 | -2 | 2 | -9 | -7 | 1
Cc1[nH]nc2c1C(Cc1ccccc1)C(C#N)=C(N)O2 (stereo not drawn) | 0.1 | 0 | 7 | 1 | 11 | -1
CCN1CCN(c2cc(C)c3cc(NC(=O)c4cnccn4)ccc3n2)CC1 | 0.21 | 4 | -1 | 5 | 9 | 6
O=c1c2ccccc2nc(SCc2cn3ccsc3n2)n1-c1ccc(F)cc1 | 0.11 | 0 | -4 | 5 | 1 | -11
CCN1CCN(C(=O)C2c3cc(OC)c(OC)cc3C(=O)N3CCc4ccccc4C23)CC1 (stereo not drawn) | -3.2* | 0 | 3 | -6 | 2 | 3
COc1ccc2[nH]c(=O)c3c(c2c1)OC(C)(C)C=C3 | -1.1 | 23* | 3 | -11 | 16 | 8
Cc1nc(N2CCN(c3ccccc3)CC2)c2c3c(sc2n1)CCC3 | -0.33 | 5 | -2 | 4 | 6 | 13
COc1ccc(-n2nc3c(c2NC(=O)c2ccc(Br)cc2)CS(=O)C3)cc1 (stereo not drawn) | -0.68 | 3 | 55* | 4 | -6 | 3
c1ccc(-c2nnc(-c3ccccn3)nn2)nc1 | 0.47 | nt | nt | -1 | 1 | 25*
Cc1cccc(N2CCN(C(=O)c3cn(C)c(=O)c4c3c3ccccc3n4C)CC2)c1C | -0.73 | 169* | 0 | -33 | 1 | 5
O=c1[nH]c2cc(C(F)(F)F)ccc2n1-c1cc(C(F)(F)F)ccc1O | nt | nt | 59* | nt | nt | nt
CCCCc1c(O)nc(N2CCN(Cc3ccccc3)CC2)[nH]c1=O | 0.38 | 2 | 2 | 3 | 7 | 43*
Cc1cc(N2C(=O)CCC2=O)n(-c2ccccc2)n1 | -1.9 | -3 | -2 | 2 | -5 | 9
COc1ccc(S(=O)(=O)CCC(=O)N2CC(=O)N(CCc3ccccc3)C(=O)C2)cc1 | 0.62 | 0 | -7 | 0 | -1 | 2
CCOC(=O)c1sc(=S)n(CC)c1N | -0.61 | 2 | -1 | -2 | 0 | nt
C=CCN1C(=O)/C(=C2/Sc3ccccc3N2C)SC1=Nc1c(C)n[nH]c1C | -0.27 | 1 | 1 | 5 | -4 | 12
CCN1CCN(CNC(=O)c2cnccn2)CC1 | -4.8* | 2 | -2 | 4 | 8 | 3
Cc1ccccc1NS(=O)(=O)c1cc(S(C)(=O)=O)ccc1Cl | 1.4 | 6 | -2 | 3 | 9 | 9
COc1ccc(S(=O)(=O)Nc2ccccc2C(F)(F)F)cc1 | -0.46 | 7 | -1 | 12 | 5 | 0
O=C1CC(c2ccsc2)c2cc3c(cc2N1)OCCO3 (stereo not drawn) | 1.1 | 2 | -1 | 5 | 6 | 3
COc1ccc(OC)c(C2C(C(N)=O)=C(C)Nc3nc(-c4cccc(Cl)c4)nn32)c1 (stereo not drawn) | -4.8* | 0 | -1 | 1 | 6 | 3
CCCC1(CCC)NC(=O)N(CC(=O)Nc2cccc(OC)c2)C1=O | 1.7 | -1 | -2 | 0 | -4 | 40*
O=C1c2ccccc2-c2nc3ncnn3c(-c3ccccc3)c21 | 0.71 | 2 | -3 | 2 | 11 | -4
Cc1csc2ncc(C(=O)Nc3ccon3)c(=O)n12 | 0.31 | -8 | 2 | -179 | -5 | 24*
O=C(CCSc1nnc(-c2ccco2)o1)Nc1ccc(Cl)cc1 | 0.56 | 5 | -2 | 4 | 10 | 4
SMILES | WNV protease inh | ROCK2 inh | Hsp90 block | MMP-13 inhibitor | PKA inh | Ec RNAP inh
Cc1cccc(NC(=O)c2cnc3scc(C)n3c2=O)c1 | 0.84 | 3 | -4 | 1 | 5 | -2
CC(=O)CCc1c(C)[nH]c2ccccc2c1=O | 0.8 | 2 | 82* | 5 | -3 | -1
COc1ccc(S(=O)(=O)Nc2ccc(O)c3ccccc23)cc1 | -0.78 | 6 | -3 | -13 | 8 | 24*
C=CCN1C(=O)/C(=C2/Sc3ccccc3N2CCCS(=O)(=O)O)SC1=S | -1.1 | 4 | -9 | 16* | 3 | 5
CN(C)C(=O)CN1C(=O)C2CC=C(Cl)CC2C1=O (stereo not drawn) | 0.11 | 4 | -4 | 2 | 11 | -6
COC(=O)c1c(NC(=O)c2ccco2)sc2c1C(C(=O)OC)CC2 (stereo not drawn) | 0.61 | 6 | 0 | -8 | 4 | 8
COc1ccc(S(=O)(=O)n2nc(OC(=O)c3ccccc3Br)cc2N)cc1 | -4.2* | 6 | -2 | 1 | 6 | 3
CC1=Nn2c(nnc2-c2ccccn2)SC1 | 0.2 | 3 | -1 | 5 | 0 | 11
O=C(Nc1ccc(Cl)cc1)NC1CCCC1Cc1ccco1 (stereo not drawn) | -4.8* | -3 | -2 | -14 | 3 | -6
Cc1cc(=O)[nH]c(N2CCN(Cc3ccccc3)CC2)n1 | 0.31 | 7 | -9 | 2 | 3 | 6
COc1ccc(C(c2nnnn2C(C)(C)C)N2CCN(c3nc4ccccc4s3)CC2)cc1 (stereo not drawn) | -0.65 | 1 | 1 | 4 | 3 | 4
Cc1ccc2cc(CCNC(=O)c3ccco3)c(=O)[nH]c2c1 | 0.69 | 3 | -5 | -4 | -4 | nt
Oc1ccc2ccccc2c1/C=N/n1cnnc1 | 0.49 | 4 | -1 | -2 | 6 | 9
COc1ccc(S(=O)(=O)N(C)CC(=O)N2CCC(C(N)=O)CC2)cc1Cl | -0.27 | 9 | 73* | -4 | 6 | 6
COc1ccc(CCNC(=O)c2c(O)c3cccc4c3n(c2=O)CC4)cc1 | -4.7* | 1 | 0 | 0 | 9 | 5
CC(N)(Cc1ccc(O)c(O)c1)C(=O)O (stereo not drawn) | nt | nt | 54* | nt | nt | nt
Cc1cc(NS(=O)(=O)c2ccccc2)c(C)c(Cl)c1O | -0.55 | 7 | -3 | 2 | 6 | 21*
COc1ccc(S(=O)(=O)n2nc(OC(=O)c3ccco3)cc2N)cc1 | -7.7* | -4 | 2 | 1 | -7 | 5
CCSc1nnc(NC(=O)C(C)(C(F)(F)F)C(F)(F)F)s1 | 0.46 | 6 | -1 | -7 | 8 | 2
CN1C(=O)/C(=C2/C=Cc3ccccc3N2CCCS(=O)(=O)O)SC1=S | 0.28 | 6 | -6 | 18* | 8 | 6
Cc1ccc2[nH]c3c(N4CCCCCC4)ncnc3c2c1 | -0.04 | 8 | -9 | -15 | 5 | 10
CC(C)(C)c1ccc(O)c(N)c1 | -0.78 | 1 | 33 | 7 | 1 | 24*
O=C(O)c1cc(NCc2ccc3c(c2)OCO3)ccc1N1CCOCC1 | -0.91 | 51* | 1 | -12 | 7 | nt
